# RECQ1 inh-1: inhibitors of human RECQ1 DNA helicase | P46063 | RECQ1 DNA unwinding, red fluorescence kinetic read | Potency, µM (highest dose often 57.3 µM), inactives show top-dose activity, negative = inhibition, usual class: inhibitors | 240,000 compounds, 0.54% hits;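 further: plate controls were vehicle for no effect and no enzyme for full effect; nearly all actives have a fitted effect of over 30% in size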
#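 50 nM RECQ1T1 preincubated 15 min with compound in Tris pH 8.0 buffer with MgCl2, DTT, Tween-20 and 2.5 ug/ml poly(dI-dC); started with 200 nM TAMRA/BHQ-2 forked duplex and 2 mM ATP. Unwinding read as fluorescence (525/598 nm), two reads 2 h apart.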
# PGK inhibitor: inhibitors of T. brucei phosphoglycerate kinase; P07378; PGK/GAPDH coupled, Kinase-Glo luminescence, 60 min; Potency, µM (titrated, usually from 57.5 µM), for inactives: at the highest dose activity change, negative = inhibition, actives largely listed as inhibitors; 380,000 compounds, 0.043% hits; AID 602233; further: on the % scale 0 is the no-effect control and ±100 the full control effect; nearly all actives have a fitted effect of over 60% in size
#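 Luminescent ATP detection (Kinase-Glo Plus) follows a 60-minute room-temperature incubation, with wells lacking PGK as controls. Buffer: 100 mM TEA (pH 7.6), 5 mM MgCl2, 0.01% Tween-20. Coupling enzyme GAPDH (100 nM final) supplies unstable 1,3-BPG in-well.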
# APE1 inh: inhibitors of human APE1 endonuclease | recombinant APE1, TAMRA/BHQ-2 abasic DNA cleavage fluorescence | Potency, µM (top dose mostly 65.8 µM), without a hit: at the top dose activity change, negative = inhibition, most hits filed as inhibitors | 350,000 compounds, 0.35% hits;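 further: plate controls were vehicle for no effect and reference inhibitor for full effect; nearly all actives have a fitted effect of over 55% in size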
#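 Activity was derived from the fluorescence gain between first and third kinetic reads (60 s intervals, ex 525/em 598 nm) after 50 nM THF-abasic TAMRA/BHQ-2 duplex was added to 0.75 nM APE1 preincubated 15 min with compound.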
# FEN1 inh-1: blocks human flap endonuclease 1. Recombinant FEN1 flap cleavage, fluorescence, 15 min. P39748. 390,000 compounds, 0.35% hits. Potency, µM (titrated, usually from 114 µM), for the others: top-dose activity change, negative = inhibition, most hits filed as inhibitors. AID 588795; further: on the % scale 0 is the no-effect control and ±100 the full control effect; nearly all actives have a fitted effect of over 65% in size
# Target sequence (P39748 whole entry, looked up): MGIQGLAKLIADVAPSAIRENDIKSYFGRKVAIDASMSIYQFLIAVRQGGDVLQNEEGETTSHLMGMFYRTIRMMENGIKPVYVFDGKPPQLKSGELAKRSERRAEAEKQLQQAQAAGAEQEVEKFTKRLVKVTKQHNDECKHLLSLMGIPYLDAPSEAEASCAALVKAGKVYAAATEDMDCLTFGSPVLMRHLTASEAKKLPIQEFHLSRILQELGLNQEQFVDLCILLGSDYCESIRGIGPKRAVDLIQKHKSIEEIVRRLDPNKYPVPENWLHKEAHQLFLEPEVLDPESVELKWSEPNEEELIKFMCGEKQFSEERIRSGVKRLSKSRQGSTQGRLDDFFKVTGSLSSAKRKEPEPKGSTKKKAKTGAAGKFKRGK
#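 Compounds are tested as a concentration series against 10 nM FEN1; after a 15 min room-temperature preincubation, 50 nM substrate starts cleavage, with plate reads at 0 and 15 min. Normalized responses are fitted by a Hill equation.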
# BLM inh-1: blocks DNA unwinding by human BLM helicase; 350,000 compounds, 0.2% hits; Potency, µM (doses to about 56.1 µM), for inactives: at the highest dose activity change, negative = inhibition, usual class: inhibitors; P54132; recombinant BLM DNA unwinding, fluorescence dequenching;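 further: plate controls were vehicle for no effect and no enzyme for full effect; nearly all actives have a fitted effect of over 35% in size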
# BLM inh-2: confirmation of inhibitors of human Bloom syndrome helicase BLM. shares compounds with BLM inh-1. BLM DNA unwinding, fluorescence quenching, biochemical. Potency, µM, for inactives: max response, negative = inhibition, hits mostly inhibitors. 220 compounds, 40% hits. AID 2585;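 further: strand separation dequenches TAMRA so unwinding raises red fluorescence; series mostly up to about 69 µM; on the % scale 0 is the no-effect control and ±100 the full control effect; nearly all actives have a fitted effect of over 45% in size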
# RECQ1 inh conf: confirmation of human RECQ1 helicase inhibitors; shares compounds with RECQ1 inh-1; RECQ1 helicase DNA unwinding, fluorescence; Potency, µM (doses to about 229 µM), inactives show at the highest dose activity change, negative = inhibition, most hits filed as inhibitors; 610 compounds, 28% hits; further: on the % scale 0 is the no-effect control and ±100 the full control effect; nearly all actives have a fitted effect of over 45% in size
# RECQ1 ADP FP: ADP displacement flagged in RECQ1 inhibitor counter-screen | shares compounds with RECQ1 inh-1 | AID 2711 | 530 compounds, 27% hits | Potency, µM (series often up to 228 µM), for the others: at the top dose activity change, negative = inhibition, actives largely listed as inhibitors | ADP fluorescence polarization displacement counterscreen; further: on the % scale 0 is the no-effect control and ±100 the full control effect; nearly all actives have a fitted effect of over 45% in size
# RECQ1 inh-2: RECQ1 helicase inhibition confirmed, round 2; AID 504841; Potency, µM (top dose mostly 119 µM), for the others: at the top dose activity, negative = inhibition, hits mostly inhibitors; recombinant RECQ1 DNA unwinding, red fluorescence; 1,100 compounds, 15% hits; shares compounds with RECQ1 inh-1; further: on the % scale 0 is the no-effect control and ±100 the full control effect; nearly all actives have a fitted effect of over 50% in size
# FEN1 inh-2: FEN1 inhibition, cherry-pick retest | shares compounds with FEN1 inh-1 | Potency, µM, hits mostly inhibitors | 880 compounds, 79% hits | FEN1 flap cleavage, TAMRA/BHQ2 fluorogenic DNA substrate; further: nearly all actives have a fitted effect of over 60% in size
# * marks the source's active call; other numbers are inactive results; i = inactive; ? = inconclusive; . = no result given; [ ] = remark or other dose. In the library only some 0.74% were active in any assay of this set; here they are far more common. The call rests on the fitted dose curve; in most records, active means well fitted curve in the direction sought with a large enough effect; inconclusive means small, poorly fitted or top-dose-only effect, or another doubt; inactive means no such curve, though single readings can be large; an effect the other way counts as inactive or inconclusive. Potency means the concentration at half of the fitted maximal effect.
SMILES,RECQ1 inh-1,PGK inhibitor,APE1 inh,FEN1 inh-1,BLM inh-1,BLM inh-2,others
Cc1cnc(CNc2nc(-c3ccc(N(C)C)cc3)nc3ccccc23)cn1,?,.,-4.1%,.,28.2µM*,20.4µM*,RECQ1 inh-2=?
CC(=O)Nc1ccc(-n2nnnc2SCC(=O)Nc2cccc(NC(=O)c3ccco3)c2)cc1,?,-6.0%,?,?,-23.2%,.,RECQ1 inh-2=?;FEN1 inh-2=?
CC1(C)Cc2c(C#N)c(N3CCN(C(=O)c4ccco4)CC3)nc(-c3ccco3)c2CS1,-1.0%,-3.6%,6.7%,?,?,.,FEN1 inh-2=?
O=C(N/N=C/c1ccc(F)cc1)c1cc(-c2ccco2)nc2ccccc12,10µM*,?,4.47µM*,79.4µM*,8.91µM*,18.2µM*,RECQ1 inh conf=39.8µM*;RECQ1 ADP FP=?
Cc1ccc(SCc2cc(=O)c3c(=O)n(-c4ccccc4)[nH]c3[nH]2)cc1,?,0.1%,?,-9.1%,15.8µM*,4.9%,RECQ1 inh-2=-6.9%
NS(=O)(=O)c1ccc(N=Nc2c[nH]c(=O)c(O)c2)cc1,-17.6%,?,?,?,-14.9%,.,FEN1 inh-2=?
Cc1cc(C)cc(C(=O)NCC(=O)OCC(=O)N2c3ccccc3NC(=O)C2(C)C)c1,?,0.3%,?,-10.8%,-25.4%,.,RECQ1 inh-2=-22.6%
Nc1ccc2nc(-c3cc(Cl)c(N)c(Cl)c3)[nH]c2c1,2.0%,-5.7%,6.9%,50.1µM*,14.1µM*,?,FEN1 inh-2=?
CCN(CC(=O)NCc1ccc(Cl)cc1)C(=O)c1ccc2cc(OC)ccc2c1,.,-5.8%,26.2%,7.3%,0.2%,.,
O=C(CSc1nc2scc(-c3ccco3)c2c(=O)n1-c1ccccc1)NCC1CCCO1 (stereo not given),?,-2.9%,?,1.4%,14.1µM*,?,RECQ1 inh-2=?
COc1ccc(Nc2nc3c(S(=O)(=O)c4ccccc4)nnn3c3ccc(Cl)cc23)cc1,.,5.4%,.,18.1%,-14.4%,.,
CN(C)c1ccc(/C=C/c2ccc3c4ccccc4ccc3[n+]2-c2ccccc2)cc1,20µM*,?,-2.7%,8.91µM*,?,68µM*,RECQ1 inh conf=22.4µM*
C=C(c1ccc(C(=O)O)cc1)c1cc2c(cc1C)C(C)(C)CCC2(C)C,.,.,.,.,?,68µM*,RECQ1 inh conf=?
Cc1nc2c(ccc3nc(NC(=O)c4ccc5c(c4)OCCO5)sc32)s1,20µM*,.,-2.8%,?,-24.3%,30.4µM*,RECQ1 ADP FP=44.1%[91.9 µM];RECQ1 inh-2=44.7µM*
CCOC(=O)C1CCN(c2nc(-c3ccc(Br)cc3)cs2)CC1,.,.,56.4%,.,.,.,
C1=CC2c3ccccc3NC(c3ccncc3)C2C1 (stereo not given),-23.4%,3.8%,?,-10.3%,-16.4%,.,
CCc1ccc(/C=C/C(=O)c2cc(Br)ccc(=O)c2O)cc1,?,-0.7%,?,?,-21.2%,.,RECQ1 inh-2=?
CC1(C)C(=O)NC2=C1C(=O)C(=O)c1ccccc12,8.91µM*,.,?,.,2.51µM*,5.13µM*,RECQ1 inh conf=0.501µM*;RECQ1 ADP FP=8.91µM*
CCOC(=O)CCSCC(=O)Nc1nnc(C)s1,-5.9%,-6.9%,-1.2%,-12.0%,-2.5%,.,
COc1ccc(/C=C/C(=O)NCc2cnn(C)c2C)cc1COc1ccc(Br)cc1,-20.3%,i,9.2%,8.5%,-15.1%,.,
